Reference: PubChem BioAssay (NCATS)
Records with an inconclusive call do not appear. A call without a number means that no potency is given here. Values without a mark were called inactive. Calls of active or inactive are those of the source. Calls come from the whole dose curve; as a rule, active = well fitted cell-killing curve with a large enough effect; inconclusive = small, poorly fitted or top-dose-only effect, or effect the other way; inactive = flat fitted curve, though single readings scatter.

tested on: Hek293T; experiment: Primary qHTS to identify gynecologic anti-cancer compounds using libraries of approved drugs and bioactive compounds (AID 1345084); details: Gynecologic cancer cell panel viability, ATPlite luminescence, 48 h, control line for the selectivity index; series mostly up to 57.5 µM; note: nearly all actives have a fitted effect of over 55% in size
Procedure, shortened: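 Cells, 1,000 per well, were allowed to settle for 16 h at 37 C before compound addition. Five concentrations were tested for 48 h, and viability was read by ATPlite luminescence after 15 min at room temperature.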

| SMILES | Potency | activity change, negative = cytotoxicity |
| --- | --- | --- |
| COC(=O)c1ccc(OC(CO)C(O)c2ccc(O)c(OC)c2)c(OC)c1 (stereo unspecified) | inactive | – |
| COc1ccc2nc(S(=O)(=O)Cc3ncc(C)c(OC)c3C)[nH]c2c1 | inactive | – |
| CC(=O)c1cc2c(cc1O)OC(C)(C)C=C2 | inactive | – |
| COc1ccc([C@@]2(O)c3c(ccc(CC=C(C)C)c3O)NC(=O)[C@@H]2OC)cc1 | inactive | – |
| COC(=O)C1=CO[C@@H](O[C@@H]2O[C@H](CO)[C@@H](O)[C@H](O)[C@H]2O)[C@H]2[C@@H]1C=C[C@@]21C=C([C@H](C)O)C(=O)O1 | inactive | – |
| c1ccc(N2CCN(CCc3nn[nH]n3)CC2)cc1 | inactive | – |
| Cc1cc2c(c(=O)[nH]1)OC(C(O)CC(C)C)O2 (stereo unspecified) | inactive | – |
| CC(=O)c1ccc2c(c1)C(O)C(C(C)(C)O)O2 (stereo unspecified) | inactive | – |
| CC1(C)CC[C@]2(C(=O)O[C@@H]3O[C@H](CO[C@@H]4O[C@H](CO)[C@@H](O)[C@H](O)[C@H]4O[C@@H]4O[C@H](CO)[C@@H](O)[C@H](O)[C@H]4O)[C@@H](O)[C@H](O[C@@H]4O[C@H](CO)[C@@H](O)[C@H](O)[C@H]4O)[C@H]3O)CC[C@]3(C)C(=CCC4[C@@]5(C)CC[C@@H](O)[C@@](C)(C(=O)O[C@@H]6O[C@H](CO)[C@@H](O)[C@H](O)[C@H]6O)C5CC[C@]43C)[C@@H]2C1 (stereo partly specified) | – | 16.4% [at 6.55 µM] |
| CC1=C(C)C(=O)OC(C(C)C2CCC3C4CC=C5CC(OC6OC(COC7OC(CO)C(O)C(O)C7O)C(O)C(O)C6O)CC(O)C5(C)C4CCC23C)C1 (stereo unspecified) | inactive | – |
| CC(C)=CCC[C@](C)(O)[C@H]1CC[C@]2(C)[C@@H]1[C@H](O)CC1[C@@]3(C)CC[C@H](O)C(C)(C)C3[C@@H](O[C@@H]3O[C@H](CO)[C@@H](O)[C@H](O)[C@H]3O[C@@H]3OC[C@@H](O)[C@H](O)[C@H]3O)C[C@]12C (stereo partly specified) | inactive | – |
| C[C@@H]1CC[C@@]2(OC1)O[C@H]1C[C@H]3[C@@H]4CC=C5C[C@@H](O)CC[C@]5(C)[C@H]4CC[C@]3(C)[C@H]1[C@@H]2C | inactive | – |
| CC(C)[C@@H](CS(=O)(=O)C(C)C)N1C(=O)[C@@](C)(CC(=O)O)C[C@H](c2cccc(Cl)c2)[C@H]1c1ccc(Cl)cc1 | inactive | – |
| CC(C)=CCC[C@](C)(O[C@@H]1O[C@H](CO)[C@@H](O)[C@H](O)[C@H]1O)[C@H]1CC[C@]2(C)[C@@H]1[C@H](O)CC1[C@@]3(C)CC[C@H](O)C(C)(C)C3[C@@H](O[C@@H]3O[C@H](CO)[C@@H](O)[C@H](O)[C@H]3O)C[C@]12C (stereo partly specified) | inactive | – |
| C/C=C(/COC(=O)/C(C)=C/C)C(=O)OC(CC)c1ccc(OC)c(OC)c1 (stereo unspecified) | inactive | – |
| COc1ccc2cc(C(C)C(=O)Oc3ccc(C(N)=S)cc3)ccc2c1 (stereo unspecified) | inactive | – |
| C/C=C1\[C@H](O[C@@H]2O[C@H](CO)[C@@H](O)[C@H](O)[C@H]2O)OC=C(C(=O)OC)[C@H]1CC(=O)O | inactive | – |
| C[C@@H]1O[C@@H](O[C@H]2[C@H](OC(=O)[C@]34CCC(C)(C)C[C@H]3C3=CCC5[C@@]6(C)C[C@H](O)[C@H](O[C@@H]7O[C@H](CO)[C@@H](O[C@H]8OC[C@](O)(CO)[C@H]8O)[C@H](O)[C@H]7O)[C@@](C)(CO)C6[C@H](O)C[C@@]5(C)[C@]3(C)C[C@H]4O)OC[C@H](O)[C@@H]2O)[C@H](O)[C@H](O)[C@H]1O[C@@H]1OC[C@@H](O)[C@H](O[C@@H]2OC[C@](O)(CO)[C@H]2O)[C@H]1O (stereo partly specified) | – | 2.67% [at 6.55 µM] |
| CC(C)C(=O)OC[C@H]1O[C@H](O[C@H]2O[C@H](CO)[C@@H](O)[C@H](O)[C@H]2O)[C@H](O)[C@@H](O)[C@@H]1O | inactive | – |
| O=C(COc1cccc2c(=O)[nH]ccc12)c1ccccc1 | inactive | – |
| CC(=O)N1CCN(Cc2ccc([C@H](C)Nc3nccc(N4C(=O)OC[C@@H]4C(C)C)n3)cc2)CC1 | inactive | – |
| CCC(Nc1ncnc2nc[nH]c12)c1nc2cccc(F)c2c(=O)n1-c1ccccc1 (stereo unspecified) | inactive | – |
| CC(C(O)/C=C/C(C)(C)O)C1CCC2(C)C3C(=O)C=C4C(CCC(O)C4(C)C)C3(C)CCC12C (stereo unspecified) | inactive | – |
| c1ccc(-c2ncc(CN3CCN(c4ncccn4)CC3)[nH]2)cc1 | inactive | – |
| CC[C@@H](O)C[C@@H]1C(C)=C[C@@H]2CCCC[C@@H]2[C@@]1(C)C(=O)O | inactive | – |
| O=C(/C=C/c1ccc(O)cc1)OC1[C@H](O)CC(O)(C(=O)O)C[C@H]1O (stereo partly specified) | inactive | – |
